The source of these data is PubChem BioAssay AID686964 (The Scripps Research Institute Molecular Screening Center, 2013).

Structures are written as SMILES. In all, about 370,000 compounds went through this assay and about 1,100 (0.3%) were called active. The sample holds actives, similar compounds and a random draw of the others, so the mix is not that of the screen. A number with no mark means an inactive call. No stated cut-off is given here; in the data, active means inhibition above about 13%; inactive means the rest.

This assay deals with Methyl-CpG-binding domain protein 2 (Homo sapiens) (UniProt Q9UBB5). The experiment in a line: MBD2-DBD methyl-oligonucleotide interaction blockers – biochemical, TR-FRET, DNA-binding domain, human, primary screen (AID 686964). As to conditions: MBD2 binding to methylated oligonucleotide, at 4.4 µM, hits give high values.
Chain of Methyl-CpG-binding domain protein 2 (Homo sapiens) (Q9UBB5 whole entry, looked up, the tested form may be a part): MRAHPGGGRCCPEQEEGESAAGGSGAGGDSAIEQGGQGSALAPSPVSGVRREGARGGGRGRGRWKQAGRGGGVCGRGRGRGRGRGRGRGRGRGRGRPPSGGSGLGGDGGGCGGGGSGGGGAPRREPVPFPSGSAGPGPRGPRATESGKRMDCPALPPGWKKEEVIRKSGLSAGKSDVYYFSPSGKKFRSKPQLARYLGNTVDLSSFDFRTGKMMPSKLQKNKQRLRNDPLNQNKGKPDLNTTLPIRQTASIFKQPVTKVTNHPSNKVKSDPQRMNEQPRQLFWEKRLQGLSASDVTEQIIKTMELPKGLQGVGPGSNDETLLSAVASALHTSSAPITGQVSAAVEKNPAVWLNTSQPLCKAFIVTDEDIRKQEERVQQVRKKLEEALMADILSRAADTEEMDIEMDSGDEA
Regarding `CCOc1cc(-c2noc(CCC(=O)N3CCOCC3)n2)ccc1OC`, the inhibition is -5.56%.

Turning to `CCCCCCCCN1C(=O)[C@@H](CC(=O)N2CCN(C(=O)OCC)CC2)C[C@@]2(C(=O)OC)C1=C[C@H](C1CCCC1)O[C@@H]2C`, the inhibition was -0.47%.

With `Cc1ccc(C(=O)Nc2ccc3c(c2)OCO3)cc1S(=O)(=O)N1CCCCC1`, the inhibition is 13.4% (active).

On to `CCOc1ccc(-n2c(SCC(=O)Nc3cc(C)c(NC(=O)c4ccccc4)cc3OC)nnc2-c2cccs2)cc1`, for which the inhibition is -6.74%.

Regarding `C[C@H]1[C@H](NC(=O)c2cccc(N(C)C)c2)CC[C@@]23CCCN2C(=O)CCC[C@@H]13`, the inhibition was -0.56%.

On to `O=C(c1ccc(C(F)(F)F)cc1)N1CCC(=O)N([C@H](COCc2ccccc2)Cc2ccccc2)CC1`, for which the inhibition is 3%.

With `COc1cccc(CNC(=O)CNS(=O)(=O)c2ccc3nc(C)sc3c2)c1OC`, the inhibition was 3.15%.

On to `O=S(=O)(c1ccc(Br)cc1)n1ccc2ccccc21`, for which the inhibition was -0.04%.

Consider `C=CCN1C(=O)c2ccc(C(=O)N3CCC(C(=O)OCC)CC3)cc2C1=O`, for which the inhibition was 16.8% (active).

Regarding `CN1C(c2ccc(F)cc2)=CS/C1=C(/C#N)c1nnc2n1-c1ccccc1SC2`, the inhibition is -4.62%.

Regarding `COC(=O)C[C@H]1CC[C@H]2[C@H](COc3ccc(NC(=O)C4CC4)cc3C(=O)N2C)O1`, the inhibition is -4.11%.

Turning to `COc1ccc2c(c1)c(=Cc1ccc(N(C)C)cc1)c1cc(-c3ccccc3)[n+](C)n12`, the inhibition is 29.6% (active).

With `COc1ccc(-c2nnc(SCC(=O)c3ccc4c(c3)OCCO4)o2)cc1`, the inhibition was -3.62%.

`COC(=O)[C@]12C[C@H](CC(=O)NCc3ccc(OC)c(OC)c3)C(=O)N(Cc3ccccc3)C1=C[C@H](C(C)C)O[C@@H]2C1CC1`: the inhibition is -2.93%.

As for `CCCCCCCCN1C(=O)[C@@H](CC(=O)NCc2ccccc2)C[C@@]2(C(=O)OC)C1=C[C@H](C(C)(C)C)O[C@@H]2C`, the inhibition was 3.75%.

Take `CCOC(=O)c1ccc(-n2c(CCC(=O)O)ccc2-c2ccccc2)cc1`: the inhibition was 14.6% (active).

`COCCn1c(CN2CCC(Cc3ccccc3)CC2)nc2c1c(=O)n(C)c(=O)n2C`: the inhibition is 4.97%.

For the compound `Cc1c(CC(=O)N2CCN(C(=O)C3COc4ccccc4O3)CC2)c(=O)oc2c(O)c(O)ccc12` (stereo not given), the inhibition was 13.6% (active).

Take `O=C(NCCc1c[nH]c2ccccc12)OCc1cn(-c2c(F)cccc2F)nn1`: the inhibition was -6.28%.

With `C[C@H](O)[C@@H]1CN2CCc3ccc(-c4ccc5c(c4)OCO5)cc3[C@@H]2C[C@@H]1N(C)C(=O)C1CCCCC1`, the inhibition was -1.38%.

For `Cc1ccc(-c2noc(CCC(=O)Nc3ccccc3N3CCN(C)CC3)n2)cc1`, the inhibition is -4.01%.

For `O=C(NCCCc1ccccc1)[C@H](Cc1ccccc1)NC1(C(=O)NCCc2c[nH]c3ccccc23)CCC1`, the inhibition was -4.2%.

Take `O=C(OC12CCCN(C1)/C(=C/c1cccnc1)C2)C1CCCC1` (stereo not given): the inhibition was -0.45%.

Regarding `CCCSc1nc2sc3c(c2c(=O)n1-c1ccc(OC)cc1)CCN(C)C3`, the inhibition is -2%.

Regarding `COC(=O)c1ccc2nc(-c3ccc(Cl)cc3)c(Cc3cccc(F)c3)n2c1`, the inhibition is 2.68%.

For the compound `NC(=O)c1ncn([C@@H]2O[C@H](C(=O)O)[C@@H](O)[C@H]2O)n1`, the inhibition is 2.1%.

As for `CCC(=O)Nc1cccc(C2=NOC3(C2)C[C@@H](C(N)=O)N(C(=O)c2cc([N+](=O)[O-])cc([N+](=O)[O-])c2C)C3)c1` (stereo not given in full), the inhibition is -0.08%.

For `CCOC(=O)C1C(c2ccc(O)cc2)NC(=O)NC1(O)C(F)(F)F` (stereo not given), the inhibition was -5.62%.

As for `Cc1ccccc1C(=O)N[C@H](C(=O)N1CCC[C@H]1C(=O)NCc1ccccc1)C(C)C`, the inhibition is -4.41%.

On to `CCC(=O)c1c(CC)c2n3c1=CC[C@H]3CC(Br)C=2` (stereo not given in full), for which the inhibition was 1.67%.

In the case of `Cc1ccc(C)c(NC(=O)c2ccc(OC(=O)c3ccco3)cc2)c1`, the inhibition was 19.6% (active).

On to `COc1ccc(OCCCC(=O)Nc2cccc(S(=O)(=O)N3CCCCCC3)c2)cc1`, for which the inhibition was -2.96%.

With `CC1CCCCC12NC(=O)N(CC(=O)Nc1ccc(S(=O)(=O)Nc3ncccn3)cc1)C2=O` (stereo not given), the inhibition is 5.36%.

With `COC(=O)c1cccc(NC(=O)c2cccc(N3C(=O)CCC3=O)c2)c1`, the inhibition was 13.4% (active).

On to `Cc1cccc(CN2CCN(C3CN(Cc4cn(Cc5ccccc5F)nn4)S(=O)(=O)C3)CC2)c1` (stereo not given), for which the inhibition was 5.03%.

As for `O=C(CNC(=O)OCc1ccccc1)NC1CCCCNC1=O` (stereo not given), the inhibition was 0.98%.

As for `Cc1cc(OCc2cc(C(=O)NCc3cc(C(C)C)no3)no2)cc(C)c1Cl`, the inhibition is 4.94%.

With `CCN(Cc1ccncc1)C(=O)c1cccc(S(=O)(=O)N2CCOCC2)c1`, the inhibition was 0.65%.

On to `O=c1[nH]cnc2c1c(-c1ccccc1)cn2-c1ccc(F)cc1`, for which the inhibition was 4.57%.

For the compound `COC(=O)c1ccc2nc(C3CCCCC3)c(Cc3cccc(F)c3)n2c1`, the inhibition is 19% (active).

As to `O=S(=O)(c1ccccc1)N1CCC(c2ccccc2)CC1`, the inhibition is 0.43%.

For the compound `Cc1c(C(=O)NCCN(C)C)oc2ccc(S(=O)(=O)N3CCCC3)cc12`, the inhibition is 4.85%.

Consider `COC(=O)c1ccc2nc(-c3cccc(Br)c3)c(Cc3ccc(OC)cc3C)n2c1`, for which the inhibition is 14.9% (active).

Consider `CCCC(C(=O)OCCN(CC)CC)(c1ccccc1)c1ccccc1`, for which the inhibition was 0.72%.

As for `COc1cccc2c1C(=O)c1c(O)c3c(c(O)c1C2=O)CC(O)(C(C)=NNC(=O)c1ccc(Cl)c(Cl)c1)CC3OC1CC(N)C(O)C(C)O1` (stereo not given), the inhibition was 111% (active).

As for `CCCCOCCCNC(=O)C[C@H]1C[C@@]2(C(=O)OC)C(=C[C@H](C(C)(C)C)O[C@@H]2C)N(CCc2ccc(OC)c(OC)c2)C1=O`, the inhibition is 2.62%.

Turning to `Cc1c(CN2CCC(C)CC2)c(=O)n(-c2ccccc2)n1C`, the inhibition was 2.32%.

As for `Cc1ccc(S(=O)(=O)NCCSC(C)(C)C)cc1`, the inhibition is 0.35%.

Turning to `O=C(NCCO)C(=O)NCC(c1ccc2c(c1)OCO2)N1CCN(c2ccc(F)cc2)CC1` (stereo not given), the inhibition was 0.87%.

With `C[C@@H]1ON(C)[C@H]2C[C@H]3c4cc(N5CCOCC5)ccc4CCN3C[C@@H]12`, the inhibition was -5.34%.
